In PubChem BioAssay (NCI):
The panel holds about 83,000 compounds, 20% with a hit somewhere; the sample as a whole holds those more often.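 Note: values are percent growth. 100 is the growth of untreated cells, values between 100 and 0 indicate rising inhibition; between -100 and 0 indicates cell death.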 Active and inactive are the calls of the source. How the source made its calls: active means growth percent below 10; inactive means the rest.

Legend:
Test in all cases: NCI-60 one-dose screen, 48 h (100 = growth as untreated, 0 = no growth, -100 = all killed)
Conditions in all cases: 10 µM unless noted
[1] = test system: HCT-15 colon
[2] = test system: HT29 colon
[3] = test system: SNB-75 CNS
[4] = test system: SNB-19 CNS
[5] = test system: U251 CNS
[6] = test system: PC-3 prostate
[7] = test system: SK-MEL-5 melanoma
[8] = test system: UACC-62 melanoma
[9] = test system: LOX IMVI melanoma
[10] = test system: SK-MEL-28 melanoma

Measured: growth

CCC(C)Nc1ccc(NC(C)CC)cc1 (configuration not stated)
inactive: [1] 97.7% | [2] 71.5% | [3] 83.2% | [4] 101% | [5] 87.9% | [6] 80.7% | [7] 100% | [8] 87.1% | [9] 74% | [10] 104%

CCN(CC)c1ccc(/C=N\NC(=O)c2cccc(Nc3ccnc(C(F)(F)F)c3)c2)c(O)c1
active: [7] -52.2% | [8] -12.2%
inactive: [1] 28.7% | [2] 11.7% | [3] 34.7% | [4] 15.9% | [5] 13.1% | [6] 18.9% | [10] 64.8%

CCOC(=O)CSc1nc2sc3c(c2c(=O)n1-c1ccc([N+](=O)[O-])cc1)CCCCC3
inactive: [1] 85.1% | [2] 78.6% | [3] 11% | [4] 78.8% | [5] 53.5% | [6] 73.2% | [7] 88.7% | [8] 74.9% | [9] 79.6% | [10] 84.1%

Cc1nc2sc(C(=O)Nc3cccc(Cl)c3)c(N)c2cc1C(O)c1ccccc1 (configuration not stated)
inactive: [1] 14.2% | [2] 14.9% | [3] 46.9% | [4] 33.4% | [5] 10.2% | [6] 28.1% | [7] 11% | [8] 31.5% | [10] 56%

C/C(=C(/c1ccc(Cl)cc1)c1ccc(OCCCN(C)C)cc1)c1ccc(Cl)cc1
inactive: [1] 50.4% | [2] 16.3% | [3] 96.4% | [4] 97.3% | [5] 75.9% | [6] 84.8% | [7] 93.8% | [8] 109% | [9] 78.1% | [10] 99.5%

Cc1ccc(Nc2nc(-c3ccc(F)cc3)c(C#N)c(=O)n2C)cc1
inactive: [1] 55% | [2] 78.2% | [3] 30% | [4] 56.2% | [5] 68.2% | [6] 67.9% | [7] 77.2% | [8] 51.8% | [10] 74.1%

COc1cc(N2C(=O)[C@H](c3ccccc3)C2c2ccc(SC)cc2)cc(OC)c1OC (some centres not stated)
inactive: [3] 69.4% | [4] 30.8% | [6] 17.7% | [10] 60.9%
active: [1] 1.35% | [2] -9.59% | [5] 7.35% | [7] -20.7% | [8] 7.64%

Cc1cc2nc3c4ccccc4n(CCN(C)C)c3nc2cc1C
active: [1] -3.11% | [2] 8.23% | [3] 4.8% | [7] 6.22%
inactive: [4] 26% | [5] 15.7% | [6] 12.9% | [8] 36.2% | [10] 20.1%

CCN1C(=S)N(CC)C2C1NC(=S)N2/N=C/C=C/c1ccccc1OC (configuration not stated)
inactive: [1] 14.9% | [4] 26.5% | [5] 13.1% | [6] 33% | [7] 17.3% | [8] 23.5% | [10] 54.5%
active: [2] 2.78% | [3] -5.85%

COc1ccc(NC(=O)c2sc3nc4c(cc3c2N)CCCC4)cc1
active: [2] 0.414% | [7] 5.04%
inactive: [1] 28.6% | [3] 17.3% | [4] 34.7% | [5] 22.6% | [6] 26.9% | [8] 43% | [10] 62.3%

COc1ccc(C(c2cc(OC)c(OC)c(OC)c2)N2CCCC2)cc1 (configuration not stated)
inactive: [1] 52.7% | [2] 40.6% | [3] 84.1% | [4] 90.5% | [5] 77.8% | [6] 63.9% | [7] 65.2% | [8] 57.4% | [10] 80.1%

NC(=S)N/N=C/c1cn(-c2ccccc2)nc1-c1cc2ccccc2oc1=O
active: [3] 8.48%
inactive: [1] 28.2% | [2] 14.7% | [4] 56.6% | [5] 45.2% | [6] 67.5% | [7] 46.3% | [8] 34.2% | [9] 46.3% | [10] 69.7%

C=C(CO)[C@@H]1CC[C@]2(COC3CCCCO3)CC[C@]3(C)[C@H](CC[C@@H]4[C@@]5(C)C=C(C=O)C(=O)C(C)(C)[C@@H]5CC[C@]43C)[C@@H]12 (some centres not stated)
active: [1] -90.5% | [2] -83.6% | [3] -51.6% | [4] -83.8% | [5] -88.6% | [6] -82.5% | [7] -95.1% | [8] -76.7% | [9] -88.4% | [10] -71.3%

CCOC(=O)C(=Cc1cccc(C#N)c1)C(=O)OCC
active: [9] -44.1%
inactive: [1] 39% | [2] 20% | [3] 60.2% | [4] 85.1% | [5] 76.1% | [6] 62.8% | [7] 85.8% | [8] 53.4% | [10] 50.3%

CCN(CC)CCOc1ccc(Nc2ncc3cc(-c4ccc(O)cc4)c(=O)n(C)c3n2)cc1
inactive: [1] 19.7% | [2] 14.8% | [3] 27.7% | [4] 62.4% | [5] 53.9% | [7] 92.9% | [8] 93.3% | [10] 55.7%
active: [6] -49.3%

CCN(CC)CCOc1nc2c3ccc(Cl)cc3nn2c2ccccc12
active: [1] 4.7% | [8] 9.05% | [9] -47.2%
inactive: [2] 15.2% | [3] 33.5% | [4] 24.2% | [5] 16.4% | [6] 34.1% | [7] 51.3% | [10] 44.8%

COC(=O)c1c2c(n3ccc(C)cc13)C(=O)c1ccccc1C2=O
inactive: [1] 53.6% | [2] 61.5% | [3] 109% | [4] 78.3% | [5] 77.3% | [6] 48.9% | [7] 28.5% | [8] 78.3% | [9] 58.3% | [10] 99.4%

O=C(N/N=C/c1ccc(O)cc1O)c1ccc(Nc2ccnc(C(F)(F)F)c2)cc1
inactive: [1] 39.7% | [2] 58.6% | [3] 62.2% | [4] 32% | [5] 24.6% | [6] 50.2% | [7] 20.7% | [8] 11.7% | [9] 12.9% | [10] 60.7%

C=CC(C)(O)CC/C=C(\CO)C(=O)OC1C(C)OC(O[C@](C)(C=C)CC/C=C(\CO)C(=O)O[C@H]2C[C@@]3(C(=O)OC4OC(CO)C(O)C(O)C4OC4OC(C)C(OC5OC(CO)C(O)C5O)C(OC5OC(CO)C(O)C(O)C5O)C4O)C(CC2(C)C)C2=CCC4[C@@]5(C)CC[C@H](OC6OC(COC7OC(C)C(O)C(O)C7OC7OCC(O)C(O)C7O)C(O)C(O)C6NC(C)=O)C(C)(C)C5CC[C@@]4(C)[C@]2(C)C[C@H]3O)C(O)C1O (some centres not stated)
active: [3] -34.9% | [4] -54.1% | [5] -84.5% | [6] -68.9% | [8] -11% | [10] -90.3%
inactive: [1] 66.3% | [2] 21.5% | [7] 74.6%

CCCCCCCCCCCCCCCCCCOc1ccccc1CC(=O)OCC[N+]1(C)CCOCC1
inactive: [1] 90% | [2] 47.9% | [3] 19.7% | [4] 54.4% | [5] 30.1% | [6] 41.1% | [7] 79.8% | [8] 60.8% | [9] 55.9% | [10] 85.7%

O=C(c1ccc(F)c(Cl)c1)N1c2ccccc2Sc2ccccc21
inactive: [1] 27.2% | [2] 36.2% | [3] 68.6% | [4] 77% | [5] 39.4% | [6] 40.3% | [7] 34.4% | [8] 25.7% | [10] 61.7%

C[C@@H]1O[C@@H](O[C@@H]2C[C@H](c3ccc4c(c3O)C(=O)C3=C(C4=O)[C@@]4(O)C(=O)C[C@](C)(O)C[C@@]4(O)C=C3)O[C@H](C)[C@H]2O)C[C@H](O)[C@@H]1O
inactive: [1] 98.9% | [2] 106% | [3] 86.8% | [4] 91.8% | [5] 97.5% | [6] 90.5% | [7] 100% | [8] 94.2% | [10] 113%

CC[C@H](C)[C@H](NC(=O)[C@H](CCCNC(=N)N)NC(=O)[C@H](Cc1c[nH]c2ccccc12)NC(=O)[C@@H](NC(=O)[C@H](CCCCN)NC(=O)[C@H](CCCCN)NC(=O)[C@@H](NC(=O)[C@@H](NC(=O)[C@@H](NC(=O)[C@H](CCCCN)NC(=O)[C@H](Cc1ccccc1)NC(=O)[C@H](CCCCN)NC(=O)[C@H](CCCCN)NC(=O)[C@H](Cc1ccccc1)NC(=O)[C@@H](NC(=O)[C@@H](N)CCCCN)[C@@H](C)CC)[C@@H](C)O)[C@@H](C)CC)[C@@H](C)CC)C(C)C)C(=O)N[C@@H](Cc1ccccc1)C(=O)NCC(=O)N[C@@H](CCCNC(=N)N)C(=O)N[C@@H](Cc1ccccc1)C(N)=O
active: [1] -43% | [2] -35.7% | [3] -34% | [4] -35.9% | [5] -44.1% | [6] -25.9% | [7] 3.57% | [8] -65.7% | [10] -31.7%
